Compound activity (PubChem BioAssay)
BRCA1 expr up = increases BRCA1 expression; MCF7-BRCA1-FFLuc reporter, luminescence, 48 h; response scale: scaled: vehicle 0%, 10 µM genistein 100%; hit rate 1.1% among 380,000; Potency, µM (titrated, usually from 46.1 µM), actives largely listed as activators; note: nearly all actives have a fitted effect of over 80% in size
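Using MCF7 cells harboring a BRCA1 firefly luciferase reporter, plated 2 h before compound pinning, the screen measured luminescence after 48 h incubation. Responses were normalized to DMSO and 10 microM genistein, then fitted for concentration-effect.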
Gal4-VP16 FLuc = Gal4-VP16 reporter inhibition counter-screen; hit rate 3.5% among 310,000; Potency, µM (titrated, usually from 53.6 µM), usual class: inhibitors; Drosophila S2 Gal4-VP16 UAS-luciferase, luminescence, 20 h;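 note: Gal4-VP16 expression switched on by copper sulfate through the metallothionein promoter; nearly all actives have a fitted effect of over 50% in size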
RORg inh = blocks mouse ROR gamma transcriptional activity | hit rate 5.4% among 310,000 | Drosophila S2 Gal4-RORgamma UAS-luciferase reporter, 20 h | Potency, µM (titrated, usually from 53.6 µM), most hits filed as inhibitors | P51450; note: nearly all actives have a fitted effect of over 60% in size
Target sequence (P51450 whole entry, looked up, the tested form may be a part): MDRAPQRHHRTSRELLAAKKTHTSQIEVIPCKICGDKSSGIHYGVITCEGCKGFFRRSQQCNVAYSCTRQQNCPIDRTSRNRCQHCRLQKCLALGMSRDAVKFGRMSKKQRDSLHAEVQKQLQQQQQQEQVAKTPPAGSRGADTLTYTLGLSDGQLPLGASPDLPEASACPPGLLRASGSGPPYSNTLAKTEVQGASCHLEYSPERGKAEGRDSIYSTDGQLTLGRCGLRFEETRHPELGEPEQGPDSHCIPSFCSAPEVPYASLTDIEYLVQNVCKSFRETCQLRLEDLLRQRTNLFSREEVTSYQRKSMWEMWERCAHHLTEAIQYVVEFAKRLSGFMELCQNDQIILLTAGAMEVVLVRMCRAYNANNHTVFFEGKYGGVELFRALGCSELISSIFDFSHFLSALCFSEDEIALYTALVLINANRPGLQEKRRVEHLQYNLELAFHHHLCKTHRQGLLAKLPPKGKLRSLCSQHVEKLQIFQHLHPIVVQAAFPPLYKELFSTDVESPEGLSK
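Using a luciferase readout, inhibitors were identified by reduced reporter activity in Drosophila cells coexpressing a copper-inducible Gal4–ROR gamma fusion and UAS-driven Photinus luciferase, incubated 20 hr after 700 uM copper sulfate.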
ELG1 DNA repair = blocks ELG1-dependent DNA repair in HEK293T cells; HEK293T ELG1-luciferase reporter, luminescence, 16 h; DNA damage induced by 5-fluorouridine; Potency, µM (titrated, usually from 46.1 µM), actives largely listed as inhibitors; hit rate 2.3% among 330,000; note: nearly all actives have a fitted effect of over 55% in size
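DMSO vehicle served as the neutral condition. Each well held 2,000 cells given 5-fluorouridine plus compound; after 16 hr at 37 °C/5% CO2, ONE-Glo was added and luciferase measured 30 min later.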
p53 reactivator = re-activators of mutant p53. AID 504706. Potency, µM (top dose mostly 92.2 µM), hits mostly activators. H1299 p53-A138V BP100-luciferase reporter, luminescence, 24 h. hit rate 0.063% among 320,000; note: nearly all actives have a fitted effect of over 45% in size
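H1299 (p53-null), stable ts p53-A138V + BP100-Luc; 1000 cells/well, Opti-MEM/10% FBS; cpd 4 pt, 1:5; 24 h, 37 deg C, 5% CO2; detection reagent 10 min RT; luminescence.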
Giardia killer = Giardia lamblia killing | activity change, % at 7.66 µM, hits read low | hit rate 0.15% among 340,000 | AID 540267 | Giardia lamblia trophozoite viability; in the data active = activity change below about -80%; inconclusive = between about -30% and that limit;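 note: parasites exposed to compound for two days anaerobically before the ATP read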
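Luminescence from cellular ATP indicates surviving trophozoites (100 cells/well) following 48 hrs anaerobic compound treatment at 37 deg C; signal develops 15-30 min at room temperature.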
A number is an active result; n = inactive; u = inconclusive; x = no result shown; [ ] = dose if it differs, or a comment. Shown are actives, neighbours in structure and some others; about 7.6% of the full set was active somewhere. Unless noted, calls come from the whole dose curve; as a rule, active = well fitted curve in the direction sought with a large enough effect; inconclusive = small, poorly fitted or top-dose-only effect, or another doubt; inactive = no such curve, though single readings can be large; an effect the other way counts as inactive or inconclusive.

SMILES	BRCA1 expr up	Gal4-VP16 FLuc	RORg inh	ELG1 DNA repair	p53 reactivator	Giardia killer
COc1cccc(-n2nc(C#N)c(Cl)cc2=O)c1	n	7.08µM	3.55µM	u	n	n
O=C(COC(=O)CCCc1nc2ccccc2s1)NC(=O)NCc1ccco1	n	n	n	n	n	n
O=C(CNS(=O)(=O)c1ccc(Cl)cc1)N1CCN(c2ccc(F)cc2)CC1	n	x	x	23µM	n	n
O=C(Nc1ccc(-c2nc3ccccc3o2)cc1)c1ccc(N2CCOCC2)c([N+](=O)[O-])c1	n	10µM	u	u	n	n
CC(C)c1ccc(NC(=O)C2=NNC(=O)CC2)cc1	2.2µM	u	n	u	n	n
NC(=S)N=Nc1ccc(NN=C(N)N)cc1	n	n	u	n	n	n
Cc1cc(Br)ccc1SCC(=O)OC/C(O)=C(\C#N)c1nc2ccccc2[nH]1	n	u	n	n	n	n
O=C(O)CCCCCCCCc1cn(Cc2ccc(C(=O)c3ccccc3)cc2)nn1	n	n	n	n	n	n
Cc1cc(OCC(=O)OCC(=O)N2c3ccccc3NC(=O)C2(C)C)ccc1Cl	n	x	x	n	n	n
NC(=O)C1CCN(C(=O)COc2ccc(S(=O)(=O)NC3CCCC3)cc2)CC1	n	n	n	n	n	n
N#CC(C(=O)c1ccco1)c1ccccn1 (configuration not stated)	14µM	n	n	u	u	n
COc1cccc(C(=O)Nc2ccc(S(=O)(=O)Nc3nccc(C)n3)cc2)c1	n	n	n	n	n	n
CC(=O)Nc1ccc(/C=C/C(=O)c2ccc3c(c2)OCCO3)cc1	n	n	u	n	u	n
O=S1(=O)N=C(N/N=C/c2ccc(Br)o2)c2ccccc21	n	14µM	6.3µM	n	n	n
CCCc1cc(NC(=O)CCl)n(-c2ccccc2)n1	n	20µM	u	u	u	n
CN(C)c1ccc(/C=N/N=C2/SC(CC(=O)O)C(=O)N2c2ccc(O)cc2)cc1 (configuration not stated)	n	n[10 µM]	n	n	n	n
COc1cc2c(cc1OC)C(COc1ccccc1OC)N(C(=O)CC(C)C)CC2 (configuration not stated)	n	x	x	x	x	x
CCc1cc(=O)oc2cc(C)cc(OCC(=O)NCCc3c[nH]c4ccccc34)c12	n	n	n	5.8µM	x	n
CCn1c(CNC(=O)c2cccc(C)c2)nc2ccccc21	n	u	u	n	n	n
O=C(CCSc1ccc(Br)cc1)c1ccc(O)cc1	n	n	n	n	u	n
COc1ccc(NC(=O)COC(=O)/C=C/c2cccs2)c(OC)c1	n	x	x	n	n	n
O=C(/C=C/c1ccccc1[N+](=O)[O-])Oc1ccccc1	x	n	n	n	n	x
COc1ccc(NC(=O)CSc2cn(CCNC(=O)c3ccc(OC)cc3)c3ccccc23)cc1	n	x	x	x	x	x
CN(C)CCCNc1nc2cc(-c3ccccc3)sc2c(=O)n1C	n	x	x	x	x	x
CCOC(=O)c1sc(Nc2nc(OC)cc(OC)n2)nc1C	n	n	n	26µM	n	n
SMILES	BRCA1 expr up	Gal4-VP16 FLuc	RORg inh	ELG1 DNA repair	p53 reactivator	Giardia killer
COc1cc(/C=N/Nc2nc(-c3ccc(S(=O)(=O)N(C)C)cc3)cs2)ccc1O	n	n	u	11.6µM	n	n
Cc1ccc(C(=O)NC2CCCc3c2cnn3-c2ccc(F)cc2F)cn1 (configuration not stated)	x	2.8µM	u	n	n	x
Oc1ccccc1/C=N/n1c(COc2ccccc2)n[nH]c1=S	n	n	11µM	n	n	n
Cn1nc(C(F)(F)F)c(C#N)c1N1CCN(c2ccccc2)CC1	n	u	n	9.2µM	n	n
COc1cccc(/C=N/n2c(-c3ccco3)nc3ccccc3c2=O)c1	n	u	u	18µM	u	n
Cc1cc2c(c(C)c1CCO[C@@H]1O[C@H](CO)[C@@H](O)[C@H](O)[C@H]1O)C(=O)[C@@H](C)[C@@H]2O	n	x	x	n	n	n
Cc1cc(C)n(CC(=O)NNC(=O)CC(C)c2ccccc2)n1 (configuration not stated)	n	x	x	u	u	n
O=C(CCCC(=O)c1ccc(F)cc1)c1ccc(F)cc1	2.51µM	n	n	u	u	n
C=C(C)C1CC=C(C)/C(=N/NC(=O)c2cccs2)C1 (configuration not stated)	10µM	n	n	u	u	n
CC(C)C[C@H](NC(=O)c1[nH]cnc1C(=O)Nc1ccccc1F)C(=O)OC(C)(C)C	n	x	x	x	x	x
COc1ccccc1-c1nnc(NC(=O)c2ccc(S(=O)(=O)N3CCCC3)cc2)o1	n	0.89µM	0.71µM	n	n	n
CCN1CCN(c2ncc(C(=O)Nc3c(F)cc(F)cc3Br)c3ccccc23)CC1	n	n	n	u	n	n
Cc1cc(C)c(S(=O)(=O)Nc2cc(SCC(=O)O)c(O)c3ccccc23)cc1C	n	u	11µM	n	n	n
COc1ccccc1/C=C/C=N/NC(=O)CN1CCN(S(=O)(=O)c2ccc(C)cc2)CC1	n	u	15.8µM	n	n	n
CC(=O)S[C@H]1CC2=CC(=O)CC[C@@]2(C)[C@H]2CC[C@@]3(C)[C@H](CC[C@]34CCC(=O)O4)[C@@H]12	x	n	n	x	x	x
CCOc1ccccc1N=C1SC(CC(=O)Nc2ccc(OC)cc2OC)C(=O)N1CCC1=CCCCC1 (configuration not stated)	n	u	u	7.3µM	n	n
Cc1ccc(-c2nnc(-c3ccc(Br)cc3)o2)o1	3.2µM	u	n	u	u	n
COc1ccc(C2/C=C\CN(CC3CCCCC3)C(Cc3ccccc3)C(=O)N2Cc2ccc(F)cc2)cc1 (configuration not stated)	x	n	n	x	x	n
CNCc1ccccc1Sc1ccc(O)c(O)c1	n	7.1µM	8.9µM	n	n	n
COc1cc(-c2nc3ccc4ccccc4c3c3c2CCC3)cc(OC)c1OC	n	22µM	5.6µM	u	n	n
O=C(Nc1ccccc1N1CCCCC1)c1ccc([N+](=O)[O-])o1	n	x	x	n	u	u
CC(=O)N1N=C(c2ccccc2)CC1c1ccc2c(c1)OCO2 (configuration not stated)	n	n	n	n	n	n
CCOC(=O)CCS(=O)(=O)c1nc(-c2ccccc2)cc(C(F)(F)F)n1	n	u	n	u	n	n
O=C(NN=C1C2CC3CC(C2)CC1C3)c1ccccc1O	n	n	12.6µM	n	n	n
Cc1ccc(C(C(=O)NC2CCCCC2)N(CC2CCCO2)C(=O)CNC(=O)c2cccs2)cc1 (configuration not stated)	n	n	n	n	n	n
CC(C)(C)c1csc(N/N=C/c2ccc(O)cc2)n1	n	1µM	0.56µM	u	n	n
